Rows were chosen to be rich in hits. Some 0.93% of all compounds tested hit in one or more screens of this group.
TRb SRC2 PPI: disrupts binding of human TR beta to SRC2; P10828; TRbeta-SRC2 peptide binding, fluorescence polarization; receptor liganded with 1 µM T3; Potency, µM (highest dose often 106 µM), for inactives: at the top dose activity change, negative = inhibition, hits mostly inhibitors; hit rate 0.065% among 280,000; AID 1469; active = well fitted inhibition curve with a large enough effect; inconclusive = small, poorly fitted or top-dose-only effect, or effect the other way;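 note: potency is the fitted concentration of half-maximal effect; plate controls were bound peptide for no effect and peptide without receptor for full effect; nearly all actives have a fitted effect of over 50% in size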
Target sequence (P10828 whole entry, looked up): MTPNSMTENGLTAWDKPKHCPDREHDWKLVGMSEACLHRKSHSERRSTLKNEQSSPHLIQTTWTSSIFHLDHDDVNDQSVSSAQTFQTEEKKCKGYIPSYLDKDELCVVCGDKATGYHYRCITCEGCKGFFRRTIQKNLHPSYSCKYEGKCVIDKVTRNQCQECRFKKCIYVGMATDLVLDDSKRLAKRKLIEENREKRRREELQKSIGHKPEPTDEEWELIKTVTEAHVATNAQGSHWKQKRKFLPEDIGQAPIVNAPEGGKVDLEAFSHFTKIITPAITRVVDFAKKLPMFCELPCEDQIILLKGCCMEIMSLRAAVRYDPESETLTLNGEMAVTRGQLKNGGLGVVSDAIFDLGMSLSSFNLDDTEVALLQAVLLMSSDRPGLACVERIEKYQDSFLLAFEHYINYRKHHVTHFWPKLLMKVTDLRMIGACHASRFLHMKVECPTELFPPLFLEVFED
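Read-out is fluorescence polarization (555 nm excitation, 632 nm emission) of a Texas Red SRC2 coactivator peptide; loss of signal reflects blocked binding to human TRb ligand-binding domain in the presence of 1 uM T3.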
TexasRed fluor: counter-screen for TRb-SRC2 inhibitors: fluorescence interference | Potency, µM (top dose mostly 106 µM), inactives show at the highest dose fluorescence change, negative = quenching | hit rate 0.29% among 280,000 | TRb/SRC2 Texas Red total fluorescence interference | AID 1479; active = well fitted curve in either direction with a large enough effect; inconclusive = small, poorly fitted or top-dose-only effect; note: potency is the fitted concentration of half-maximal effect
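Human TRβ ligand-binding domain (0.6 uM) and Texas Red SRC2 peptide (20 nM) in Tris buffer with 1 uM T3 and 5% DMSO were incubated with pinned compound for 5 hr at ambient temperature. Total fluorescence was computed as S + 2P (555/632 nm).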
FBPA coupling cs: coupling enzyme interference in Giardia aldolase counter-screen; coupling enzyme system counterscreen, AmpLite Red fluorescence; hit rate 0.67% among 290,000; activity change, negative = inhibition, % at 58.2 µM, hits read low; in the data active = activity change below about -30%
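Activity here indicates interference with the coupling reaction, not aldolase inhibition. Compounds at 57.5 uM final met coupling enzymes for 10 min at RT; substrate and AmpLite Red detection followed, with a 525/598 nm fluorescence read after 20 min.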
GoLoco inh red: inhibitors of human Gai1-RGS12 GoLoco interaction (red fluorophore); P63096; Gai1:RGS12 GoLoco peptide FP, rhodamine, 10 min; Potency, µM (highest dose often 61.6 µM), for inactives: at the highest dose activity, negative = inhibition, most hits filed as inhibitors; hit rate 0.44% among 230,000; AID 880; active = well fitted inhibition curve with a large enough effect, not every such curve was filed as active; inactive = no such curve, though single readings can be large or run the other way; note: potency is the fitted concentration of half-maximal effect; nearly all actives have a fitted effect of over 30% in size
An asterisk follows results filed as active; ? = inconclusive; . = no result given; ! = not confirmed by another sample; [ ] = dose if it differs, or a comment. Unless noted, % is set by controls: 0 for no effect and ±100 for the full control effect.

SMILES | TRb SRC2 PPI | TexasRed fluor | FBPA coupling cs | GoLoco inh red
Cc1ccc(CNS(=O)(=O)c2ccc3[nH]c4c(c3c2)CCCC4)cc1 | 0% | -3% | . | .
Cc1coc2cc3oc(=O)c4c(c3cc12)CCC4 | -1% | 4% | -2 | 1%
C=CCc1ccccc1OCC(O)CN1CCN(c2ccccc2)CC1 (configuration not stated) | ? | 1.6µM*[quencher] | . | .
O=C(NCc1ccco1)c1cccn2c(=O)c3cc4ccccc4cc3nc12 | -10% | -12% | -31* | -9%
CN1CCC(=C2c3ccccc3Sc3ccccc32)CC1 | 2% | 0% | -2 | 18µM*!
O=c1[nH]c2ccc(NCc3ccc(-c4ccc(Cl)cc4)o3)cc2[nH]1 | ? | 100µM*[quencher] | . | .
O=C(CSc1ccccn1)Nc1cccc2ccccc12 | 4% | 1% | -77* | 2%
CCc1oc(C(=O)O)cc1CN(CC)CC | 1% | 0% | 0 | 8%
O=C(Cn1c2[n+](c3ccc(C(F)(F)F)cc31)CCCCC2)Nc1ccc(Br)cc1 | 15% | -3% | 2 | 18µM*
O=C(O)CC1c2ccccc2CCN1C(=O)Nc1cc(Cl)ccc1Cl (configuration not stated) | 1% | -3% | . | .
OCC1O[C@H](O[C@H]2C(O)C(O)C(O)O[C@@H]2CO)C(O)C(O)C1O (some centres not stated) | -3% | -3% | 0 | 2%
Cc1ccc(C)c(NC(=S)Nc2cccnc2)c1 | -6% | 1% | 2 | 5%
COc1ccc(C(=O)NCC(c2cccnc2)N2CCc3ccccc32)cc1OC (configuration not stated) | -6% | 2% | . | .
Cc1ccc(CN(Cc2ccco2)C(=O)COc2ccc(C(C)C)cc2)cc1 | ? | 0.0006µM*[quencher] | . | .
CC(=O)NC1=C(Nc2ccc(N(C)C)cc2)C(=O)c2ccccc2C1=O | . | . | -29 | .
CC(/C=N/NC(=O)c1cc(-c2ccncc2)nc2ccccc12)=C\c1ccco1 | 5% | -1% | -40* | -5%
Cc1ccc2c(CC(=O)N(Cc3ccc(Cl)cc3)Cc3ccco3)coc2c1 | -17%[53 µM] | 1.1µM*[quencher] | . | .
Cc1ccc(N2C(=O)C3CC(c4ccccc4)=C4C5C=CC(C6C(=O)N(c7ccc(C)cc7C)C(=O)C56)C4C3C2=O)c(C)c1 (configuration not stated) | -3% | 1% | 3 | 32µM*
CCn1nnc(NC(=O)c2ccc(-c3ccccc3[N+](=O)[O-])o2)n1 | -2% | -2% | -1 | -20%
COc1ccccc1N=Nc1[nH]c2ccc(C)cc2c1O | -5% | -2% | -1 | 3.5µM*
C=C(C)C(=O)OCC[N+](C)(C)C | 0%[201 µM] | -1%[201 µM] | . | .
O=C(NCc1ccc(Cl)cc1)c1ccc(NC(=O)N2CC3CCCN3c3ccccc32)cc1 (configuration not stated) | -2% | 0% | . | .
CCN(CC)Cc1cc(O)c(CN(CC)CC)cc1O | -10% | ? | -33* | 7.9µM*
CCC(C)NC(=O)COC(=O)c1csc2c1CCCC2 (configuration not stated) | ? | 0.0004µM*[quencher] | 1 | -2%
CCOc1ccc(/C=N/NC(=O)c2cc(-c3ccco3)nc3ccccc23)cc1 | 3% | 1% | 0 | 8%
SMILES | TRb SRC2 PPI | TexasRed fluor | FBPA coupling cs | GoLoco inh red
O=C1C(NS(=O)(=O)c2ccc(Br)cc2)=C(N2CCCCC2)C(=O)c2ccccc21 | . | . | -26 | .
O=C(O)c1ccc(/C=N/N2CCN(Cc3ccc(Cl)cc3)CC2)cc1 | -6% | 0% | 4 | 8%
O=C(CSc1ccccn1)Nc1ccccc1F | -3% | -4% | 1 | -4%
Cc1ccc(CNC(=O)Cn2cc(S(=O)(=O)Cc3cccc(Cl)c3)c3ccccc32)cc1 | 6% | 3% | . | .
COc1ccc(Nc2ccc(Nc3ccc(OC)cc3)nn2)cc1 | 2% | -4% | 2 | .
CC(C)CC(=O)NC(=S)Nc1ccc(Cl)cn1 | -21%[53 µM] | 4µM*[quencher] | 3 | 52%
N#CC1=C(N)SC(N)=C(C#N)C1CCc1ccccc1 | 7% | -2% | 1 | 94%
CC(=O)c1ccc(NC(=O)CN2CCN(c3ncccn3)CC2)cc1 | -7% | -5% | -55* | -10%
CC(C)(C)c1ccc(C(=O)NNc2ncnc3c2cnn3-c2ccccc2)cc1 | 14% | -3% | . | .
CC(C)(C)C(=O)OCOP(=O)(OCOC(=O)C(C)(C)C)C(C)(Oc1ccc(O)cc1)P(=O)(OCOC(=O)C(C)(C)C)OCOC(=O)C(C)(C)C | 6% | 8% | 12 | -8%
CCc1nn2c(=O)cc(COC(=O)c3cccc(NC(=O)c4cccs4)c3)nc2s1 | -10% | 0% | . | .
Cn1ccc2c(OCC(=O)NCc3ccccc3Cl)cccc2c1=O | 3% | 2% | . | .
Cc1cccc(S(=O)(=O)c2cn(C)c3cc(N4CCN(c5ccccc5)CC4)c(F)cc3c2=O)c1 | ? | 56µM*[quencher] | . | .
CCOc1ccccc1NC(=O)NCc1noc2ccc(C)cc12 | 6% | -1% | . | .
CC(=O)CC(=O)Nc1ccccc1C | -2%[201 µM] | -5%[201 µM] | . | .
Cc1ccccc1NS(=O)(=O)c1ccc(Br)s1 | -40%[53 µM] | 112µM*[quencher] | . | .
CC12CN3CC(C)(CN(C1)C3c1c[nH]c3ccccc13)C2=O (configuration not stated) | 1% | 1% | 2 | 13%
CCCCNC(=O)CSc1nc2ccc(N3CCOCC3)cc2c(=O)n1Cc1ccc(OC)cc1 | -6% | -7% | -31* | 0%
COC(=O)[C@@H]1C[C@H]1[C@@H](NC(=O)c1ccccc1)c1ccccc1 | 15% | -3% | 1 | -1%
Cn1c(C(=O)NCCN2CCc3ccccc3C2)cc2c(=O)n(C)c3ccccc3c21 | 0% | -2% | -30* | 45%
Fc1ccccc1Nc1nc2c(s1)CCc1ccccc1-2 | 6% | 4% | -69* | -20%
Oc1cccc2c(NC(=S)Nc3ccc(OC(F)F)cc3)cccc12 | -5% | 0% | -48* | -12%
O=C(CSCc1ccc(Cl)cc1)N/N=C/c1c(Cl)cccc1Cl | -3% | 0% | 0 | -4%
COCCCn1c(-c2ccco2)nc2ccccc2c1=O | 1% | -5% | 0 | 1%
CCc1nnc(N/N=C/c2ccc(N3CCC(C)CC3)c([N+](=O)[O-])c2)n1N | 4% | 6% | -27 | -10%
SMILES | TRb SRC2 PPI | TexasRed fluor | FBPA coupling cs | GoLoco inh red
N#C/C(=C\Nc1ccc2cn[nH]c2c1)c1nc(-c2ccc(Cl)cc2)cs1 | 71µM* | ? | -35* | 82%
CCS(=O)(=O)N1CCc2cc(C(=O)NC(C)c3ccccc3)ccc21 (configuration not stated) | -4% | -2% | . | .
COc1cc(NC2CCCCC2O)c2nc(-c3ccc(Cl)cc3)ccc2c1 (configuration not stated) | 3% | -1% | -31* | 2%
Cc1ccc(-n2c(N)c(C(=O)N3CCN(C)CC3)sc2=S)cc1 | -2% | 1% | -34* | -5%
Cc1ccc(Cl)cc1NC(=O)Cn1cc(S(=O)(=O)Cc2ccccc2Cl)c2ccccc21 | 3% | 4% | . | .
COc1cc(C/C=C\c2ccccc2)c(OC)cc1O | 7% | -3% | -47* | -2%
CC1=CC(=O)C=C(C)C1=NOS(=O)(=O)c1ccccc1 | -2% | -8% | -87* | -4%
O=[N+]([O-])c1cc(-c2ccc(C(=S)N3CCOCC3)o2)ccc1Cl | 2% | 0% | -32* | -1%
